# Laboratory results: ChEMBL document CHEMBL4513216, “Probing the Open Global Health Chemical Diversity Library for Multistage-Active Starting Points for Next-Generation Antimalarials” (ACS Infect Dis, 2020)
# Among all 69,000 compounds or so, about 8,600 (12%) showed an effect of 50% or more. This excerpt belongs to a sample that is enriched for strong results.
# System: Plasmodium berghei
# Test: Screen against P. berghei liver stage (PbLuc), transformed with Luciferase, at 10uM
# Format: functional, HepG2
# Details: tested at 10 uM
row,Structure (SMILES),INHIBITION [%]
1,Cn1cnc(S(=O)(=O)N2CCCc3cccc(F)c32)c1Cl,39.7
2,CC(=O)N(Cc1ncc(C)o1)C1CCN(Cc2cnc(C)s2)C1 (centres undefined),14.2
3,Cc1nccn1-c1cccc(C2CCCN(C3CCCC3)C2)n1 (centres undefined),36.7
4,COc1ccc(NC2(C(=O)N3CCCn4cncc4C3)CCCC2)cc1,18.5
5,CCc1nc(C2CCCN2Cc2ccn(C)c(=O)c2)no1 (centres undefined),21.255
6,Cc1cc(=O)n(CCNS(=O)(=O)c2ccccc2)cn1,31.3
7,O=C(c1ccccn1)N1CCN(C(c2ccccc2)C(F)(F)F)CC1 (centres undefined),51.7
8,CCn1nc(C)c2c1cnn2CC(=O)Nc1ccc(OC)cc1C,45.4
9,Cc1cc(C(=O)N2CCn3cc(CN4CCCCC4)nc3C2)no1,17.1
10,COCC(=O)NC1(c2cccc(C(F)(F)F)c2)CCC1,38.7
11,CCc1nc2c(s1)C(N(C)C(=O)c1cc[nH]n1)CCC2 (centres undefined),28.6
12,CCn1nc(C)c2nc(C(C)C)nc(N(C)Cc3ccco3)c21,11.8
13,Cc1nc(CN(C)Cc2nc(-c3sccc3C)oc2C)no1,56.3
14,CCn1cc(CNCC(c2ccc(Cl)cc2)n2cccn2)cn1 (centres undefined),3.58
15,Cc1ccc(-c2noc(CN3CCCC(Cn4cncn4)C3)n2)cc1 (centres undefined),48.2
16,O=C(c1ccc(N2CCOCC2)nc1)N1CCCC(n2ccnc2)C1 (centres undefined),13.05
17,CC(NCc1cnc(C2CCC2)s1)c1cccc(-n2cccn2)c1 (centres undefined),75.3
18,Cc1ccc(C2COCCN2C(=O)c2ccc(F)c(F)c2)o1 (centres undefined),44.9
19,Cc1ncc(CNCC(=O)NCC(F)(F)F)n1-c1ccccc1,41.5
20,CC(c1ccncn1)N(C)Cc1cc2cc3c(cc2[nH]c1=O)OCO3 (centres undefined),58.7
21,Cc1cc(C(=O)N(C)S(=O)(=O)C(C)C)ccc1F,61.9
22,O=C(Cc1ccccc1F)NCC1CCN(CCN2CCOCC2)C1 (centres undefined),64.7
23,Cc1nnc(NC(=O)NC(C)Cn2cccn2)s1 (centres undefined),-21.9
24,C/C=C(\C)CN1C[C@H](c2cccc(OC)c2)[C@@H](N)C1,-0.273
25,c1ccc(-c2cc(CN3CCCCCC3c3ccco3)on2)nc1 (centres undefined),-15

row,Structure (SMILES),INHIBITION [%]
1,Cc1cc(-c2ccc(=O)n(C3CCN(S(C)(=O)=O)CC3)n2)c(C)o1,-8.58
2,c1ccn2c(C3CCCN(c4ncnc5c4CCNC5)C3)nnc2c1 (centres undefined),-20.8
3,CCNC(=O)C1CCN(Cc2ccc(C(=O)Nc3nnc(C)s3)cc2)C1 (centres undefined),57.35
4,Cc1cc2c(=O)n3c(nc2s1)CCN(Cc1cnn(C)c1C)CC3,24.5
5,CO[C@@H]1CN(c2ccccc2)S(=O)(=O)[C@@]12CCN(CC1CC1)C2,22.2
6,Cc1cc(CN(C)CC2CCCCC2)no1,23.1
7,CN(c1cccnn1)[C@@H]1CC[C@@H]2CN(Cc3ccccc3C(=O)O)C[C@@H]21,19.65
8,CCOc1nnc(CN(CC)CC(=O)NC(C)C)s1,39.9
9,CC(O)CNc1ccc(C#N)cc1C(F)(F)F (centres undefined),50.8
10,O=C(COc1ccc2c(c1)OCC2O)NCc1ccco1 (centres undefined),10.6
11,Cn1ccnc1CN1CCC2(COCCN(S(=O)(=O)C3CC3)C2)C1 (centres undefined),64.3
12,Cc1nc(C(=O)N2CCC(c3cc(CCO)n(C)n3)C2)co1 (centres undefined),19.3
13,CC(NC(=O)NC1CCN(Cc2ccncc2)CC1)c1cccc(F)c1 (centres undefined),13
14,CC(C)CCN(C)Cc1nc2c(cnn2C)c(=O)[nH]1,-21.05
15,Cc1cnc(N2CCC3(CC2)CC(N(C)Cc2ccncc2)C3)nc1,49.1
16,O=C(c1ccnnc1)N1CCn2cc(CN3CCCCC3)nc2C1,41.6
17,CN(CCCc1n[nH]c(N)c1C#N)C(=O)Nc1cc(Cl)cc(Cl)c1,63.7
18,CC(=O)c1c(C)nn(S(=O)(=O)c2ccc(F)cc2)c1C,53.8
19,O=C(Nc1cccnc1)[C@@H]1CCO[C@@H]2CCN(Cc3cccnc3)C[C@@H]21,12.7
20,COCCC(=O)N1CCC(c2noc3nc(C)cc(C(F)(F)F)c23)CC1,38.1
21,O=C(CN1CCc2c(ncn2C2CC2)C1)NC1CCN(C2CC2)CC1,39.2
22,COCC(NC1CCN(CC(C)C)CC1)c1ccnn1C (centres undefined),-1.49
23,COc1ccc(CNC(=O)N2CCN(CC(O)C3CC3)CC2)cc1 (centres undefined),35
24,CC(C(=O)NCCN1CCOCC1)n1cncn1 (centres undefined),-2.33
25,Cc1cc(C)n(-c2ccc(CNCc3ccc(F)cc3F)cn2)n1,37.55

row,Structure (SMILES),INHIBITION [%]
1,CCc1nnc2n1CCN(C(=O)Cc1nc(-c3ccco3)oc1C)C2,-17.6
2,COc1ccc(-c2nnc(C(C)N3CCOCC3)o2)cc1 (centres undefined),37.5
3,COCCN(CCOC)c1nc2c(s1)c(C)nn2C,65.6
4,O=C1COC2(CCN(Cc3cccnc3)CC2)CN1c1ccccc1,48.4
5,CCn1cc(CN2CCC3(CC2)c2ccccc2CC3O)cn1 (centres undefined),2.7
6,OC1(CNCCSCc2ccccc2)CCCNC1 (centres undefined),55.4
7,CN(C)C(=O)CN1CCCC12CCCN(c1ncc(F)cn1)C2 (centres undefined),8.31
8,COCCC(=O)N1CCC2(COCc3cnc(N(C)C)nc32)C1 (centres undefined),53.2
9,O=C(Nc1ccc(CCN2CCC(O)CC2)cc1)C1CCCCC1,29.2
10,O=C(O)CNc1cc(-c2nccnc2N2CCCC2)c2cc[nH]c2n1,51.8
11,Cc1cccc(C2CCCCCN2C(=O)c2cn(CC(N)=O)nn2)c1 (centres undefined),-15.245
12,N#Cc1c(Cl)nsc1NCc1ccc(N2CCC(CO)CC2)cc1,30.9
13,COc1cccc(CN2CCC3(CCN(C(=O)C4CC=CC4)CC3)C2)c1,21.3
14,Cc1ccccc1Oc1ncccc1CNS(C)(=O)=O,0.139
15,CC(C)c1noc(CN(Cc2cccs2)C2CC2)n1,41.8
16,CC(C)n1ncc2c1NC(=O)CC21C(=O)Nc2c(Br)cc(Cl)cc21 (centres undefined),59.3
17,O=C(c1ccc[nH]1)N1CCn2cc(Cn3cncn3)nc2C1,10.8
18,CNC(=O)COc1ccccc1CNC1CCc2nc(C)nn2C1 (centres undefined),-24.4
19,O=S(=O)(CCc1ccccc1Cl)CC(O)CO (centres undefined),35.7
20,CCOCC1CN(C)Cc2cnn(CC3CCCC3)c21 (centres undefined),36.8
21,CN(CCNS(C)(=O)=O)C(=O)c1ccc(Cl)c(Cl)c1,66.5
22,c1cnnc(N2CCCC2CNCc2cscn2)c1 (centres undefined),-56.1835
23,COc1ccc(CN(C)c2nc3c(cnn3C)c(=O)[nH]2)c(OC)c1,73.8
24,CCNC(=O)[C@@H]1C[C@H](NC(=O)Cc2ccsc2)CN1Cc1ccc(C)o1,24.6
